# Assay results as given in PubChem BioAssay AID2013 (Sanford-Burnham Center for Chemical Genomics, 2009).
# In all, about 290,000 compounds went through this assay and about 370 (0.13%) were called active.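 Rule for the calls: active = spots per cell inhibited over 60%, with over 100 cells counted and total cytoplasm intensity under 500,000; inconclusive = wells with under 100 cells, flagged as likely toxic; inactive = the rest.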 Many of the other results were omitted from the sample, so actives are more common in it than they were. Measured potencies and affinities stand elsewhere.
# Molecular target: G-protein coupled receptor 55 (Homo sapiens) (UniProt Q9Y2T6)
# Assay: inhibition of LPI-stimulated GPR55 beta-arrestin translocation – imaging, U2OS, beta-arrestin-GFP, LPI agonist, primary screen (AID 2013);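 note: U2OS cells stably carrying GPR55 and arrestin-GFP stimulated by 5 µM LPI near EC80; imaged beta-arrestin-GFP aggregate spots per cell after agonist stimulation; plate controls were LPI-stimulated DMSO wells for no effect and DMSO wells without LPI for full effect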
# Details: LPI antagonism, at 10 µM, stronger effect = higher value
# G-protein coupled receptor 55 (Homo sapiens), sequence (Q9Y2T6 whole entry, looked up): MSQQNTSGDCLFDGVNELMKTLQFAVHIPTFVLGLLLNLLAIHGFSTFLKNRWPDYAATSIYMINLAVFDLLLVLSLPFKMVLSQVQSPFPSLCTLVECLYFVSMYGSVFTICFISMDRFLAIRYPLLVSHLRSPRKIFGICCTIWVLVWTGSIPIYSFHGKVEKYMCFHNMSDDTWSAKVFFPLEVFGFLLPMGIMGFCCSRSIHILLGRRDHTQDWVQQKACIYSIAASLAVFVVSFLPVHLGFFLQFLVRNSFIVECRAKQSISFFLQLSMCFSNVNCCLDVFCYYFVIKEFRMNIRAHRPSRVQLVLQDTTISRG
row,SMILES,inhibition
1,O=C(O)c1cc(NS(=O)(=O)c2ccc(N3CCCCC3)c([N+](=O)[O-])c2)cc(C(=O)O)c1,5% (inactive)
2,CCCc1ccc(Oc2cn[nH]c2-c2ccc(O)c(C)c2O)cc1,20.9% (inactive)
3,CCOCCc1nn2c(=O)cc(CSCC(=O)Nc3ccc(OC)cc3)nc2s1,16.4% (inactive)
4,Cc1cc(C(=O)CSc2nnnn2-c2ccc(O)cc2)c(C)n1C,3.7% (inactive)
5,CCOC(=O)c1c(N)sc(C(O)(C(F)(F)F)C(F)(F)F)c1-c1ccc(OC)cc1OC,22.9% (inactive)
6,Cc1nc2ccccc2n1CC(O)Cn1c(C(F)(F)F)nc2ccccc21 (centres undefined),6.6% (inactive)
7,CC(C)CC(=O)Nc1ccccc1Oc1ccccc1,-0.5% (inactive)
8,Cc1cc(C)n(CC(=O)O)c(=O)c1[N+](=O)[O-],1.7% (inactive)
9,COc1ccc(N2CCN(C(=O)NCc3ccc(C)cc3)CC2)cc1,1% (inactive)
10,CC1(C)CC(=O)C=C(NCC2CCCO2)C1 (centres undefined),3.1% (inactive)
11,COc1cc(/C=C(/NC(=O)c2ccccc2)C(=O)N2CCOCC2)c([N+](=O)[O-])cc1OC,13.2% (inactive)
12,COc1ccc(NC(=S)N(CCCN2CCOCC2)Cc2ccccn2)cc1,-18.2% (inactive)
13,O=C(NCc1ccccn1)c1ccc(CNS(=O)(=O)c2cccc(C(F)(F)F)c2)cc1,3.1% (inactive)
14,CN1C(=O)/C(=C\c2ccccc2OCc2ccccc2)SC1=S,-1.8% (inactive)
15,COc1ccc(C2c3ccc4ccccc4c3Oc3ncn(Cc4ccco4)c(=N)c32)cc1OC (centres undefined),96.1% (inactive)
16,CC(=O)N/C(=N/c1nc(C)cc(C)n1)Nc1ccc(NC(C)=O)cc1,-4.3% (inactive)
17,O=C(NC(=S)NCCC1=CCCCC1)c1ccc(Br)o1,4.9% (inactive)
18,CC(=O)Nc1ccc(S(=O)(=O)NC(CC(=O)NCCc2ccccc2)C(C)C)cc1 (centres undefined),12.5% (inactive)
19,CCOc1ccc(C2(C)CC(=O)N(C)C2=O)cc1 (centres undefined),5.8% (inactive)
20,CC(=O)/C(=C\N(C)C)Sc1ccc(Cl)cc1,0.6% (inactive)

row,SMILES,inhibition
1,CC(=O)Nc1ccccc1Oc1ccccc1,-4.1% (inactive)
2,COc1cc(S(=O)(=O)N2CCC(C(N)=O)CC2)c(C)cc1C,-8.6% (inactive)
3,O=C(O)c1cccc(S(=O)(=O)Nc2ccc(OCc3ccccc3)cc2)c1,1.6% (inactive)
4,CCOc1ccc(CN2CCN(CC(O)Cn3c4ccccc4c4ccccc43)CC2)cc1 (centres undefined),79.4% (active)
5,O=C(Nc1ccccc1)c1ccccc1NC(=O)C1CCCCC1,-8.2% (inactive)
6,Cc1nn(-c2ccccc2)c2[nH]c(=O)c(CNCc3ccc4c(c3)OCO4)cc12,-26.6% (inactive)
7,Cc1ccc(S(C)(=O)=NS(=O)(=O)c2cccc3nsnc23)cc1 (centres undefined),5% (inactive)
8,CS(=O)(=O)N(CC(O)CON=C1c2ccccc2-c2ccccc21)c1ccc(F)cc1 (centres undefined),4.1% (inactive)
9,CCN1CC2=C(OC(N)=C(C#N)C2c2cccs2)/C(=C\c2cccs2)C1 (centres undefined),13.2% (inactive)
10,CCOC(=O)C1=C(C)NC(=O)NC1c1ccc(Br)o1 (centres undefined),-4% (inactive)
11,Cc1cc(C)nc(NS(=O)(=O)c2ccc(NC(=O)C3CC3)cc2)n1,0% (inactive)
12,COc1cc(C(=O)NCc2nnc(SCC(=O)Nc3nc4ccccc4s3)o2)cc(OC)c1OC,-13.1% (inactive)
13,NC(=O)C1(N2CCCCC2)CCN(C2CC(=O)NC2=O)CC1 (centres undefined),9.8% (inactive)
14,O=C(NCCN1CCNC1=O)C1CCC(=O)N(Cc2cccc(C(F)(F)F)c2)C1 (centres undefined),-10.6% (inactive)
15,N=c1n(CC(=O)c2cccc([N+](=O)[O-])c2)c2ccccc2n1Cc1ccccc1,28.3% (inactive)
16,CC1CC(N(C(=O)c2ccc(Cl)cc2)c2ccccc2)c2ccccc2N1C(=O)c1ccco1 (centres undefined),10.9% (inactive)
17,O=C(NC1CCCC1)C(c1cccnc1)N(C(=O)c1ccco1)c1cccc(F)c1 (centres undefined),-23.3% (inactive)
18,CC1=C(C(=O)OCc2ccccc2)C(c2ccc3ccccc3c2)NC(=O)N1CCCC(=O)O (centres undefined),1.7% (inactive)
19,COc1ccccc1N1CCN(CCCCOc2ccc(C)cc2C)CC1,18.9% (inactive)
20,Cc1ccc(CSCCNC(=O)c2ccc(N(C)S(=O)(=O)c3ccccc3)cc2)cc1,4.4% (inactive)

row,SMILES,inhibition
1,CC(C)c1ccc(CN2C(=O)NC3(CCCCCC3)C2=O)cc1,4.2% (inactive)
2,Cc1nc(N2CCN(S(=O)(=O)c3ccccc3)CC2)c2c3c(sc2n1)CC(C)CC3 (centres undefined),14.2% (inactive)
3,C=CCOc1c(CNc2cccc(C(=O)O)c2)cccc1OC,4.5% (inactive)
4,CCN(CC)CCNC(=S)N1CCn2c(nc3ccccc32)C1,3.9% (inactive)
5,COc1ccc2c(C)cc(SCn3nnc4ccccc4c3=O)nc2c1,-3.7% (inactive)
6,Clc1cccc(-c2cc3nc4c(c(N5CCOCC5)n3n2)CCCC4)c1,-8.9% (inactive)
7,CCN(CC(O)CON=C1c2ccccc2-c2ccccc21)S(=O)(=O)c1ccc(C)cc1 (centres undefined),89.1% (active)
8,COc1cc(/C=N/NC(=O)C2CC(=O)N(c3ccc(C)cc3)C2)cc(OC)c1OC (centres undefined),6.8% (inactive)
9,Clc1nc(CN2CCOCC2)nc2sc3c(c12)CCC3,19% (inactive)
10,N/C(=N\O)c1ccccc1N1CCCCC1,-5% (inactive)
11,CCOC(=O)c1c(C)[nH]c(C)c1S(=O)(=O)N(C)CC(=O)Nc1cccc(F)c1,8% (inactive)
12,COc1ccc(N(C(=O)c2ccncc2)S(=O)(=O)c2ccc(F)cc2)cc1,-6% (inactive)
13,CN1CCN(C(=S)SCC(=O)N2CCCc3ccccc32)CC1,23.2% (inactive)
14,Oc1ccccc1C1=NN(c2ccccc2)C(c2ccc(F)cc2)C1 (centres undefined),-10.6% (inactive)
15,CCCCn1c(CCC(=O)O)nc2c1c(=O)[nH]c(=O)n2CCC,-0.5% (inactive)
16,Cc1noc(NS(=O)(=O)c2ccc(NC(=O)c3cc(-c4ccccc4Cl)nc4ccccc34)cc2)c1C,14.9% (inactive)
17,COc1ccc2nc(NC(=O)CN(c3ccc(C)cc3)S(=O)(=O)c3c(C)nn(C)c3C)sc2c1,22.1% (inactive)
18,CCC(C)c1ccc(S(=O)(=O)N2CCN(S(=O)(=O)c3ccc(NC(C)=O)cc3)CC2)cc1 (centres undefined),6.4% (inactive)
19,O=[N+]([O-])c1ccc(C2CNC(c3ccccc3)O2)cc1 (centres undefined),7.3% (inactive)
